Assay results taken from PubChem BioAssay (EPA / NIEHS).
Some compounds were tested as several samples or in several runs, with calls that do not always agree. The source made the active and inactive calls. How the source made its calls: active means hit-call score of the fitted dose curve at least 0.9, where 1 is the maximum; inactive means score below 0.9.

Tests used:
[1] = CCTE_Shafer_MEA_acute_firing_rate_mean: CCTE's Neural Acute Assay for Mean Firing Rate, Shafer Lab (AID 2284009);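 further: analyzed for loss of signal so actives lower firing rate relative to DMSO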
Outline: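 Primary rat cortical neurons on 16-electrode MEA wells were exposed on DIV 13 or 15 to compound (0.03-40 uM). Spike counts per recording time, averaged over electrodes, were compared between 40-min baseline and 40-min post-exposure recordings as percent change.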

[2] = CCTE_Shafer_MEA_acute_burst_number: CCTE's Neural Acute Assay for Single-Electrode Bursts, Shafer Lab (AID 2284013)
Outline: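 Primary rat cortical neurons on 16-electrode MEA wells, DIV 13 or 15, exposed to compound (0.03-40 uM; ≥3 wells); 40-min recordings at 37 C before and after treatment. Burst count expressed as percent change from baseline, DMSO as negative control.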

[3] = CCTE_Shafer_MEA_acute_burst_duration_mean: CCTE's Neural Acute Assay for Mean Burst Duration, Shafer Lab (AID 2284014);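 further: hits are decreases in mean burst duration relative to DMSO controls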
Outline: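 Mean burst duration was compared between a 40 min baseline and a 40 min recording in the presence of compound (0.03-40 uM, 37 C), giving percent change per well. Cultures were rat cortical neurons at DIV 13 or 15; wells needed ≥10 active electrodes.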

[4] = CCTE_Shafer_MEA_acute_per_burst_spike_number_mean: CCTE's Neural Acute Assay for Average Number of Spikes Per Burst, Shafer Lab (AID 2284015);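 further: hits are decreases in mean spikes per burst versus baseline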
Outline: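 Primary rat cortical neurons on 48-well MEA plates, treated on DIV 13 or 15 at 0.03-40 uM. Spontaneous activity recorded 40 min before and 40 min after compound at 37 C; percent change in mean spikes per single-electrode burst per well, fitted in the loss direction versus DMSO.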

[5] = CCTE_Shafer_MEA_acute_interburst_interval_mean: CCTE's Neural Acute Assay for Mean Interburst Interval, Shafer Lab (AID 2284016);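 further: percent change of mean interburst interval versus each well's own pre-dose baseline; curves fitted for decrease in interburst interval relative to DMSO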
Outline: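 Primary rat cortical neurons on 16-electrode MEA wells were recorded 40 min at baseline on DIV 13 or 15, then 40 min after compound (0.03-40 uM), at 37 C. Value is percent change in mean interburst interval per well, DMSO as negative control.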

[6] = CCTE_Shafer_MEA_acute_burst_percentage_mean: CCTE's Neural Acute Assay for Percentage of Spikes in a Burst, Shafer Lab (AID 2284017)
Outline: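 Primary rat cortical neurons on 16-electrode MEA wells; 40 min baseline recorded at DIV 13 or 15, then 40 min after compound (0.03-40 uM) at 37 C. Well-mean fraction of spikes in single-electrode bursts; percent change from baseline, DMSO as negative control.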

[7] = CCTE_Shafer_MEA_acute_burst_percentage_std: CCTE's Neural Acute Assay for Standard Deviation of Burst Percentage, Shafer Lab (AID 2284018);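 further: fitted in the negative direction so actives lower burst percentage SD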
Outline: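 Value is percent change from baseline in the across-electrode SD of spikes-in-bursts percentage, wells with >/= 10 active electrodes. Acute 40-min exposure to 0.03-40 uM on DIV 13 or 15 rat cortical cultures, recorded at 37 C after 40-min baseline.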

[8] = CCTE_Shafer_MEA_acute_per_network_burst_spike_number_mean: CCTE's Neural Acute Assay for Average Number of Spikes in a Network Burst, Shafer Lab (AID 2284019)
Outline: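 Percent change from baseline in mean spikes per network burst, spikes detected at 8x rms noise. Each compound at 0.03-40 uM in at least three wells of rat cortical cultures, recorded 40 min before and 40 min during exposure.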

[9] = CCTE_Shafer_MEA_acute_per_network_burst_spike_number_std: CCTE's Neural Acute Assay for Standard Deviation of Number of Spikes in a Network Burst, Shafer Lab (AID 2284020);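 further: fitted for decrease in spike-number SD versus DMSO so actives lower it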
Outline: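 Endpoint: percent change from 40 min baseline in standard deviation of spikes per network burst, after 40 min compound exposure (0.03-40 uM, 37 C). Cortical rat neurons on MEA at DIV 13 or 15; spikes detected at 8x rms noise, 300-5000 Hz band-pass.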

[10] = CCTE_Shafer_MEA_acute_per_network_burst_electrodes_number_mean: CCTE's Neural Acute Assay for Mean Number of Electrodes in a Network Burst, Shafer Lab (AID 2284021);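 further: curves fitted for decreases only so hits reduce electrodes per burst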
Outline: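 Rat primary cortical neurons on 48-well MEAs, DIV 13 or 15, were treated at 0.03-40 uM. Spikes were detected at 8x rms noise and recorded at 37 C. The mean electrodes per network burst in a 40 min exposure recording was expressed as percent change from a 40 min baseline.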

[11] = CCTE_Shafer_MEA_acute_network_burst_percentage: CCTE's Neural Acute Assay for Percentage of Network Bursts, Shafer Lab (AID 2284022);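 further: curves fitted for loss so actives lower network burst percentage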
Outline: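 Rat primary cortical neuron networks on 48-well MEA plates, DIV 13 or 15, treated acutely with compound (0.03-40 uM, at least three wells). Percent of spikes within network bursts compared between 40-min recordings before and during exposure at 37 C, expressed as percent change.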

[12] = CCTE_Shafer_MEA_acute_cross_correlation_area: CCTE's Neural Acute Assay for Area of Cross Correlation, Shafer Lab (AID 2284024);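 further: curves fitted for loss of cross-correlation area so actives lower synchrony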
Outline: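 Rat primary cortical neurons on 48-well MEA, DIV 13 or 15; compounds 0.03-40 uM. Baseline and post-exposure 40 min recordings at 37 C; percent change in area under pooled inter-electrode cross-correlation near zero lag, relative to DMSO.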

[13] = CCTE_Shafer_MEA_acute_cross_correlation_HWHM: CCTE's Neural Acute Assay for Cross Correlation at Half Width at Half Maximum, Shafer Lab (AID 2284026);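 further: percent change per well from pre-dose baseline in spike cross-correlogram half width; hits are a decrease in cross-correlogram half width relative to DMSO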
Outline: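 Rat primary cortical neurons on 48-well MEA plates; 40-min baseline and 40-min post-exposure recordings at 37 C on DIV 13 or 15, compounds 0.03-40 uM. Spikes detected at 8x rms noise; percent change in cross-correlogram HWHM per well vs baseline.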

[14] = CCTE_Shafer_MEA_acute_synchrony_index: CCTE's Neural Acute Assay for Synchrony, Shafer Lab (AID 2284027);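 further: network synchrony index of spontaneous spiking in primary rat cortical neurons on MEAs; fitted for loss of signal so actives lower synchrony relative to DMSO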
Outline: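 Acute exposure of rat primary cortical neurons (DIV 13 or 15) at 0.03-40 uM. Synchrony index, 40 min before vs after, as % change relative to DMSO control.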

[15] = CCTE_Shafer_MEA_dev_firing_rate_mean: CCTE's Neural Network Formation Assay for Mean Firing Rate, Shafer Lab (AID 2284031);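 further: AUC of well mean spike rate recorded on DIV 5 7 9 and 12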
Outline: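 Extracellular spike frequency, AUC over DIV 5–12 recordings, in rat cortical neuron MEA cultures dosed from plating; loss direction vs DMSO.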

Measured: AC50

CP(=O)(O)CC[C@H](N)C(=O)O
inactive: [1] | [2] | [3] | [4] | [5] | [6] | [7] | [8] | [9] | [10] | [11] | [12] | [13] | [14] | [15]
active: [13] 36.5 µM
